The record followed here is ChEMBL document CHEMBL3988442, “University of Dundee, Small-Polar-MMV Screening Library” (2021).

Molecules are shown by their SMILES. For part of these data: Measured potencies and affinities stand elsewhere.

Holding throughout (set-up): scale not given: direction of the effect not stated beside the values
The target of assay [1] is Protein translocase subunit SecA (Escherichia coli (strain K12)) (UniProt P10408). The assay can be described thus: Assay to Identify E. coli SecA ATPase Inhibitors. In kind it is functional. The conditions noted are these: 30 µM.
Chain of Protein translocase subunit SecA (Escherichia coli (strain K12)) (P10408 whole entry): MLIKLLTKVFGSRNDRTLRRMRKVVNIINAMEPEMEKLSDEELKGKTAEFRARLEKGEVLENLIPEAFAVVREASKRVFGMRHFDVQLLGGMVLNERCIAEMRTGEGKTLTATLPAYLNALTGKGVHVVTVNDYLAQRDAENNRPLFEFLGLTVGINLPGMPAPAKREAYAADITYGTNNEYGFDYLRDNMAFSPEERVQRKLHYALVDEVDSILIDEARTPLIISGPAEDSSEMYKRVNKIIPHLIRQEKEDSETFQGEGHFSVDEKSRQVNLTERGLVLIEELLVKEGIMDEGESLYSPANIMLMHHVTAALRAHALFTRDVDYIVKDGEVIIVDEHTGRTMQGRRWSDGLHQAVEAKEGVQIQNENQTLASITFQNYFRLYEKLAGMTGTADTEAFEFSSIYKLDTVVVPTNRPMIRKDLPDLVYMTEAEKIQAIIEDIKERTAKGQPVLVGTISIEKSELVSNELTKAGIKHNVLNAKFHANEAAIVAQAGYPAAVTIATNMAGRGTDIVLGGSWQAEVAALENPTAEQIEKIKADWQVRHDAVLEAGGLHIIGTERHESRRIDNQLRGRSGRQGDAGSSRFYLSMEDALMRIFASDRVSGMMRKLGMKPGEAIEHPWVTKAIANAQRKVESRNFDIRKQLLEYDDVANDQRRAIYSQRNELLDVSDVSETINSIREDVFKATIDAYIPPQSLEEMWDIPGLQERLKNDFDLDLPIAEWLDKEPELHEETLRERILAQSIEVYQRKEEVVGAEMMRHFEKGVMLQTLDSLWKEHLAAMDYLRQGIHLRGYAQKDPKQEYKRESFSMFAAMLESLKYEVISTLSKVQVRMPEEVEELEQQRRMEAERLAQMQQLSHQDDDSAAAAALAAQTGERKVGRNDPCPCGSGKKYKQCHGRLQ
The target in assay [2] is T1, Ubiquitin-activating enzyme e1, putative (Leishmania donovani (strain BPK282A1)) (UniProt E9BSI1).
T1 sequence (whole entry): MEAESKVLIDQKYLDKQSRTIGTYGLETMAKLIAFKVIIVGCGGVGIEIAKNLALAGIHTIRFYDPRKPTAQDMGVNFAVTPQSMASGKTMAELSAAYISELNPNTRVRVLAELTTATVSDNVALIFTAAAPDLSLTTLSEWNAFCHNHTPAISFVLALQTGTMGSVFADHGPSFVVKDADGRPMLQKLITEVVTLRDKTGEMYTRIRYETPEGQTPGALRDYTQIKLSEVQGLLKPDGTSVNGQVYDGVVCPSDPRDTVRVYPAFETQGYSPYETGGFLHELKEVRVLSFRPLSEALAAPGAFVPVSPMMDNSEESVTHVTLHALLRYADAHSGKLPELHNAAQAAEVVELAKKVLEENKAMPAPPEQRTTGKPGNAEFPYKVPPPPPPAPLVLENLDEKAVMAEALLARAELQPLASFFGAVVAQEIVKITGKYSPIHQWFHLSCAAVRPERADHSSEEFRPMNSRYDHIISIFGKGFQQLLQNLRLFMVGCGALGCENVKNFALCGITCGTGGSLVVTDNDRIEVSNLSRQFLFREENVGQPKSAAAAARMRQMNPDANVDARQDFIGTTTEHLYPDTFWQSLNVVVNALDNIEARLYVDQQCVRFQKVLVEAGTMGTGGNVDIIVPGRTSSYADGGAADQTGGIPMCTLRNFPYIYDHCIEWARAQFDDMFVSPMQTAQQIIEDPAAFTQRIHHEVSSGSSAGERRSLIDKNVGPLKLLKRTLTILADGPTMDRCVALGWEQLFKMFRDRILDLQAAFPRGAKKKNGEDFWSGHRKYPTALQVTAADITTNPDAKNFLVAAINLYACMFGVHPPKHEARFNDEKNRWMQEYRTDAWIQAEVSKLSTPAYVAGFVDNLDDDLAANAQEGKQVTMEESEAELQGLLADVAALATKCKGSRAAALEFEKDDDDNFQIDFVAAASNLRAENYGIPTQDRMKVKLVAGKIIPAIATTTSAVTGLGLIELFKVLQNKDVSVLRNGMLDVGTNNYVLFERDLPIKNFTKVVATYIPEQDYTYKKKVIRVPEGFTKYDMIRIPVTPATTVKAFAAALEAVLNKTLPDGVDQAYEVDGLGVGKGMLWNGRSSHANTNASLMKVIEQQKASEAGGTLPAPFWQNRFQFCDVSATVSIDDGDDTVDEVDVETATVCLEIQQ
Put plainly: Leishmania donovani Ubiquitin Activating Enzyme (LdE1). In kind it is functional. The conditions noted are these: 30 µM.

The target in assay [3] is T2, Aspartate--tRNA(Asp/Asn) ligase (Mycobacterium tuberculosis (strain ATCC 25618 / H37Rv)) (UniProt P9WFW3). Note: in the data most compounds retested in dose-response had high values.
T2 sequence (whole entry): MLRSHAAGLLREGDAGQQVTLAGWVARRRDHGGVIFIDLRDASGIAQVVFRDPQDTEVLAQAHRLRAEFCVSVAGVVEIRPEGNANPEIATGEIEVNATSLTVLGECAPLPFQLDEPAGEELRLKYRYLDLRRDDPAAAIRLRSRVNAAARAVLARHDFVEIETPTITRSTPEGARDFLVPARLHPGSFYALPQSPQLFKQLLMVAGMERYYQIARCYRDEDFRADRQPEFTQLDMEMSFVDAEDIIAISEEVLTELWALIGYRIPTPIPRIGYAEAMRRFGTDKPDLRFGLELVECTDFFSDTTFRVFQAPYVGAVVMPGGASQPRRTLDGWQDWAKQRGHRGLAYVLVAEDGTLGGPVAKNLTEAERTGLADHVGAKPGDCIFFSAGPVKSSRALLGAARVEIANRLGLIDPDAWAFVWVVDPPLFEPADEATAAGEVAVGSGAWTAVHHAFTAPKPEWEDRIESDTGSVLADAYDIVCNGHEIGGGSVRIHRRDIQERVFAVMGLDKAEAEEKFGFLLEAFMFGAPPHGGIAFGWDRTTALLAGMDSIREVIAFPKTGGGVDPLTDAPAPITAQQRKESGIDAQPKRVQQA
Put plainly: Assay for Asp RNA synthetase-1 from Mycobacterium tuberculosis. The note with it: 30 µM. The class given is functional.

For assay [4], the target named is Sialic acid-binding Ig-like lectin 9 (Homo sapiens) (UniProt Q9Y336). The assay can be described thus: Hs-Siglec9 ALPHAscreen SOP 20170721. The note with it: 10 µM. On the technique in general: Alpha assays give light when donor and acceptor beads are brought close together.
Chain of Sialic acid-binding Ig-like lectin 9 (Homo sapiens) (Q9Y336 whole entry): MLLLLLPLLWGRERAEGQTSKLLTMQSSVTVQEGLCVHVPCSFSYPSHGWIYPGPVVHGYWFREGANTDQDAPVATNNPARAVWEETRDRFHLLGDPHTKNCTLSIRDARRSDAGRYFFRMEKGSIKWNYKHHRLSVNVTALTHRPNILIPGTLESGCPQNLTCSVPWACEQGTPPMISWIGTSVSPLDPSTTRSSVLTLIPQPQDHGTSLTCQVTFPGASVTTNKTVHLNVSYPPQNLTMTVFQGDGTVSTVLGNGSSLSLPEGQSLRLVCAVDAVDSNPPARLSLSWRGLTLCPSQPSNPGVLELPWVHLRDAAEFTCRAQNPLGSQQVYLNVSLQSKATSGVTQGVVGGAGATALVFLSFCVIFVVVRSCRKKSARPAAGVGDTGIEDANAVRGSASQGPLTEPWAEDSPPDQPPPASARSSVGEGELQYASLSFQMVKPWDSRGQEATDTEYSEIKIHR
The next assay deals with Trypanosoma cruzi. Put plainly: Trypanosoma cruzi phosphomannomutase and mannose-1-phosphate guanylyltransferase assay. The class given is functional. The note with it: 10 µM.
Assay [5] concerns the target T3, Arginase-2, mitochondrial (Homo sapiens) (UniProt P78540).
T3 sequence (whole entry): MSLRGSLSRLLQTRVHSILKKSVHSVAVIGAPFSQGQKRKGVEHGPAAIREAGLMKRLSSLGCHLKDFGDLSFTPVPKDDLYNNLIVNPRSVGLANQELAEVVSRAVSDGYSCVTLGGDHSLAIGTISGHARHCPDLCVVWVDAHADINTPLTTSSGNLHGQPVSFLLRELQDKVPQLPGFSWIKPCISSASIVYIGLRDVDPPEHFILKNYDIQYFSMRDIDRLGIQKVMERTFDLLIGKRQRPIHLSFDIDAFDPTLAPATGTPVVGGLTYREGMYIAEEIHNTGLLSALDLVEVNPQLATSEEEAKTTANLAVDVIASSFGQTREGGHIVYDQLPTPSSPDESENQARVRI
Put plainly: in vitro enzyme assay to detect the production of urea directly proportional to the activity of Arginase II. Note: in the data most compounds retested in dose-response had high values. In kind it is functional. The note with it: 33.3 µM.

Assay [6] addresses T4, Proteasome subunit beta (Trypanosoma cruzi) (UniProt O96673).
T4 sequence (whole entry): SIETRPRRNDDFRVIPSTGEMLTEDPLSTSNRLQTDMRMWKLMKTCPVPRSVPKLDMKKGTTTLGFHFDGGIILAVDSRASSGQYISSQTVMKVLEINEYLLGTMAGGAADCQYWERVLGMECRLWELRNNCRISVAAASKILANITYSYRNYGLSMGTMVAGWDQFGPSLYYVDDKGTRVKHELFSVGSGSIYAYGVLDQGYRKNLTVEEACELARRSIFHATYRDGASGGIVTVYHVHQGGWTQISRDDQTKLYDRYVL
Put plainly: Trypanosoma cruzi proteasome chymotrypsin-like activity (TcProtChymo) assay. Note: in the data most compounds retested in dose-response had high values. The class given is functional. The conditions noted are these: 9.37 µM.

The species named for a further assay is Homo sapiens. The assay can be described thus: To identify inhibition of the IFN signalling (Jak-Stat) pathway via expression of an eGFP reporter gene under the control of an IFN-stimulated response element (ISRE) containing MxA promoter. In kind it is functional. The note with it: 30 µM.
For assay [7], the target named is Shiga toxin 2 (Escherichia coli O157:H7) (UniProt P09385+P09386). Put plainly: E. coli 0.157:H7 Shiga Toxin SOP - stx2 screening assay. In kind it is functional. The conditions noted are these: 30 µM.
The target of assay [8] is T5, Tyrosyl-tRNA synthetase, putative (Trypanosoma cruzi (strain CL Brener)) (UniProt Q4DSP6).
T5 sequence (whole entry): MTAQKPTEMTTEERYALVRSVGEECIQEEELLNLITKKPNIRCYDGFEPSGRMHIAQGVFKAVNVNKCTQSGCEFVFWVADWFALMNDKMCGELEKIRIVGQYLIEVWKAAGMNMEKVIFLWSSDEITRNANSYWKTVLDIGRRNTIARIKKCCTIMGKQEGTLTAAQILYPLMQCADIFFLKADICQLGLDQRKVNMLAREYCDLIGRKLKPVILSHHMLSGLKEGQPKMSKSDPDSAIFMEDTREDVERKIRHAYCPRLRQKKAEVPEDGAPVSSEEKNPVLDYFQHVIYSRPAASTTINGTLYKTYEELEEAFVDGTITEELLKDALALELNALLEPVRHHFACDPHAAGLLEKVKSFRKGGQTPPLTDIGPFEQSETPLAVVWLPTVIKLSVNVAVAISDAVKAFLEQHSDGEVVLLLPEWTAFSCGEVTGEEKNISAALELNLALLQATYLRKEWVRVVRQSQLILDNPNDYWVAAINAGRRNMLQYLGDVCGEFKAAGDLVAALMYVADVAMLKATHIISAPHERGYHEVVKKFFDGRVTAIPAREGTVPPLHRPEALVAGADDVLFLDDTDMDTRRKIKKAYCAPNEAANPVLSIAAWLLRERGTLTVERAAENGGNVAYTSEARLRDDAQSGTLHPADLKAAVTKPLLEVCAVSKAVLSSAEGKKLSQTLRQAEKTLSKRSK
The assay can be described thus: Trypanosoma cruzi tyrosyl tRNA synthetase (TcYRS) _High Tyrosine SOP. Note: in the data most compounds retested in dose-response had high values. The class given is functional. The conditions noted are these: 30 µM.

The target in assay [9] is T5, Tyrosyl-tRNA synthetase, putative (Trypanosoma cruzi (strain CL Brener)). Put plainly: Trypanosoma cruzi tyrosyl tRNA synthetase (TcYRS) SOP. The note with it: 30 µM. The class given is functional.
The target in assay [10] is Chromo domain-containing protein 1 (Saccharomyces cerevisiae (strain ATCC 204508 / S288c) (Baker's yeast)) (UniProt P32657). Put plainly: ScCHD-1 Enzyme Inhibition Assay. Note: in the data most compounds retested in dose-response had high values. The note with it: 30 µM. In kind it is functional.
Chain of Chromo domain-containing protein 1 (Saccharomyces cerevisiae (strain ATCC 204508 / S288c) (Baker's yeast)) (P32657 whole entry, the tested form may be a part): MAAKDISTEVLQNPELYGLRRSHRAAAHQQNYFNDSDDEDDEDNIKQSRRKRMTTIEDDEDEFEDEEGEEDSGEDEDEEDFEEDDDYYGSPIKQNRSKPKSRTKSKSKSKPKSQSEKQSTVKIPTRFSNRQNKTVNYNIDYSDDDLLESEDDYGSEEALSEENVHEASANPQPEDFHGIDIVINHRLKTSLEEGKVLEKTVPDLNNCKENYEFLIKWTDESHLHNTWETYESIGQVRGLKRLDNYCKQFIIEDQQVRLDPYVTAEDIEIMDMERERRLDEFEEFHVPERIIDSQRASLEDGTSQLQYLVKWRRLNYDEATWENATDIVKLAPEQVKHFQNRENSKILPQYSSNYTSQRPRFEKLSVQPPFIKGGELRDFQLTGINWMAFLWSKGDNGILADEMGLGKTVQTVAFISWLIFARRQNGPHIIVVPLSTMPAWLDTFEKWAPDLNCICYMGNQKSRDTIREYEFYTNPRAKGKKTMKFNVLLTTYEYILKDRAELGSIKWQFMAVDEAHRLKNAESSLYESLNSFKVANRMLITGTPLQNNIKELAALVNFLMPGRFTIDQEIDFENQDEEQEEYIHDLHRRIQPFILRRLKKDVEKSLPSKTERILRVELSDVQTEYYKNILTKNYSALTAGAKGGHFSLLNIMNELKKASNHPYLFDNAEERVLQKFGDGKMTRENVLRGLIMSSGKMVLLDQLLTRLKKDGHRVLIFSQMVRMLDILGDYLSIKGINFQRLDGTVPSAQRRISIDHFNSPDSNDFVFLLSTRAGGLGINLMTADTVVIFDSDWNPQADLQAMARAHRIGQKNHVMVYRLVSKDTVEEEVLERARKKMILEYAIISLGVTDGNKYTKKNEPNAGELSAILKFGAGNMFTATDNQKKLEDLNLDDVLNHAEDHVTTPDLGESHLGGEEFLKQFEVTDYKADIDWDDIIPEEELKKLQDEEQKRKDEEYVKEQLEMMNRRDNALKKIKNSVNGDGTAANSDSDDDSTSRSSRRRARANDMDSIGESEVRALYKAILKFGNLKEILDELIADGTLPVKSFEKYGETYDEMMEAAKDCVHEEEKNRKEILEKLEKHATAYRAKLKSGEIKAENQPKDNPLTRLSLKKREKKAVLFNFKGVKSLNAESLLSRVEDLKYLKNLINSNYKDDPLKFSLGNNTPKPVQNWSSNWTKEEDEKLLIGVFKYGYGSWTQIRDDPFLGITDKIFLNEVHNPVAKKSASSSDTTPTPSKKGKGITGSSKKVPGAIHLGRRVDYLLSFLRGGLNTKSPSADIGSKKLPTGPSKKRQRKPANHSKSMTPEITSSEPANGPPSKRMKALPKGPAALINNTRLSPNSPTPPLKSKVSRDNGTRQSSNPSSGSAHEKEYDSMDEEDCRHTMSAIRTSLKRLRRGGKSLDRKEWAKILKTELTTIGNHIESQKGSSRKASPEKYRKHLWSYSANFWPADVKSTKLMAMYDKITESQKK
Assay [11] concerns the target AMP-activated protein kinase, AMPK (Homo sapiens) (UniProt P54646+O43741+P54619+Q9UGJ0+Q9Y478+Q13131+Q9UGI9). The assay can be described thus: AMP-dependent Kinase enzyme assay. An in vitro enzyme assay that detects ADP turnover that is directly proportional to AMPK activity. This uses naive AMPK that is activated during the assay with MK-8722. The class given is functional. The conditions noted are these: 30 µM.

Take `CC(C)(C)n1cc(C(=O)NCCCn2ccnc2)c2cccnc21`: the Percent Effect in [1] is 3.93%; in assay [2], 17.3%; in assay [3] it was 6.13%; in assay [4], -8.62%; in the assay with Trypanosoma cruzi it was 4.73%; in assay [5] it was 1.77%. Also, the Percent Effect in [6] is 19.1%; in the assay filed under Homo sapiens, 29.9%; in assay [7], -3.75%; in assay [8], 2.12%; in [9] it was 15%; in assay [10] it was -24.1%.
Turning to `Cc1nc(CN2CCO[C@H]3[C@@H](OCc4ccccn4)CC[C@@H]32)cs1`, the Percent Effect was -6.18% in [1]; 9.09% in assay [2]; 3.07% in assay [3]; -6.32% in [4]; -3.6% in the assay on Trypanosoma cruzi; -2.43% in [5]. Also, the Percent Effect was 10.2% in [6]; 4.6% in the assay filed under Homo sapiens; -1.17% in [7]; 4.74% in assay [8]; 7.69% in assay [9]; -4.92% in [10].
Consider `COCC(=O)N1C[C@@H]2OCCN(Cc3c(C)noc3C)[C@@H]2C1`, for which the Percent Effect in assay [1] is -1.15%; in [2], 1.3%; in [3], -3.8%; in [4] it was -1.81%; in the assay on Trypanosoma cruzi it was 3.02%; in assay [5], 17%. In addition, the Percent Effect in assay [6] is 27.1%; in the assay listed under Homo sapiens, 5.87%; in assay [7] it was -14.3%; in assay [8] it was 5.79%; in assay [9], 10.3%; in [10] it was 24%.
Regarding `O=C1CC2(CCCNC2)C(=O)N1Cc1ccccc1` (stereo not given), the Percent Effect was -1.32% in assay [1]; -16.9% in assay [2]; 1.23% in assay [3]; -1.16% in assay [4]; -6.57% in the assay on Trypanosoma cruzi; 0.457% in [5]. In addition, the Percent Effect is 16.4% in assay [6]; 15% in the assay filed under Homo sapiens; 2.48% in assay [7]; 2.9% in assay [8]; 0% in assay [9]; -9.23% in assay [10].
With `CNCCc1nc2cc(Cl)ccc2[nH]1`, the Percent Effect in assay [1] is -7.19%; in [2], 0%; in assay [3], 0.126%; in assay [11], 1.26%; in assay [4], -5.75%; with Trypanosoma cruzi it was -7.11%. In addition, the Percent Effect in assay [5] is -3.65%; in [6] it was 5.58%; in the assay listed under Homo sapiens, 5.87%; in assay [8], -4.92%; in assay [9], -6.17%; in assay [10], 0.639%.
